Measured values from PubChem BioAssay (NCI).
This is part of a sample that, as a whole, favours compounds with a hit. Of some 83,000 tested, about 20% had one in any assay.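 Each cell line was grown in a 96-well plate and treated with one concentration of compound for 48 hours. Values below 10 were considered active.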 Values without a mark were called inactive. Activity calls are given as the source filed them.

Test system: HL-60(TB) leukemia
Experiment: NCI-60 one-dose screen, 48 h (100 = growth as untreated, 0 = no growth, -100 = all killed)
Conditions: 10 µM unless noted

SMILES	growth
CCCCCCCCCCCCCCCCCC1=NCCN1CCNC(C)=O	79.2%
O=CNCCc1ccccc1	87.6%
COc1ccc(C2c3ccccc3NC(=O)N2C2CCN(C)CC2)c(OC)c1 (stereo not given)	92.7%
COc1cccc(N=Nc2cccc(OC)c2)c1	66.9%
O=C(NC(=S)NNC(=S)NNc1ccccc1)c1ccccc1	0.166% (active)
CC(C)(C)CC(C)(C)n1nnnc1C(NC12CC3CC(CC(C3)C1)C2)c1ccccc1 (stereo not given)	99.3%
Cn1cc(-c2ccc3c(Nc4cccc(NC(=O)Nc5cccc(F)c5)c4)ncnc3c2)cn1	74.1%
Oc1ccc(O)c(-c2ccccc2)c1	35.4%
CC(=O)Nc1nccs1	103%
Clc1ccc2c(c1)-n1cccc1C(c1ccc3ccccc3c1)=NC2	76.9%
Cc1ccc2c(c1)C(C)Cc1c(ncnc1-n1cnc3ccccc31)N2C (stereo not given)	-19.1% (active)
COc1cc(C2C3=C(COC3=O)Nc3cc4c(cc32)OCO4)cc2c1OCO2 (stereo not given)	-8.91% (active)
COc1cccc2c1C(=O)c1c(O)c3c(c(O)c1C2=O)C[C@@](O)(C(=O)COC(=O)c1ccccc1)C[C@@H]3OC1CC(N)C(O)C(C)O1 (stereo not given in full)	-74.8% (active)
COc1cnc2c(c1)C(=O)c1c-2n(CCCN2CCN(CCO)CC2)c(=O)c2cc([N+](=O)[O-])ccc12	12.7%
COc1cc(/C=C2\CN(S(=O)(=O)c3ccc(C)cc3)C/C(=C\c3cc(CN4CCOCC4)c(O)c(OC)c3)C2=O)cc(CN2CCOCC2)c1O	-15.5% (active)
